# Assay results reported in PubChem BioAssay (NCI).
# The panel holds about 83,000 compounds, 20% with a hit somewhere; the sample as a whole holds those more often.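 Compound tested at a single concentration for 48 hours in 96-well plates; a percent growth value below 10 was scored as active.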 Unmarked numbers belong to inactive results. Calls of active or inactive are those of the source.
# Legend:
# Assay in all cases: NCI-60 one-dose screen, 48 h (100 = growth as untreated, 0 = no growth, -100 = all killed)
# Details in all cases: 10 µM
# SR leukemia = tested on: SR leukemia
# RPMI-8226 leukemia = tested on: RPMI-8226 leukemia
# OVCAR-8 ovarian = tested on: OVCAR-8 ovarian
# OVCAR-5 ovarian = tested on: OVCAR-5 ovarian
# OVCAR-4 ovarian = tested on: OVCAR-4 ovarian
# SK-OV-3 ovarian = tested on: SK-OV-3 ovarian
# IGROV1 ovarian = tested on: IGROV1 ovarian
# OVCAR-3 ovarian = tested on: OVCAR-3 ovarian
# HS 578T breast = tested on: HS 578T breast
# NCI/ADR-RES ovarian = tested on: NCI/ADR-RES ovarian
Compound,growth (SR leukemia),growth (RPMI-8226 leukemia),growth (OVCAR-8 ovarian),growth (OVCAR-5 ovarian),growth (OVCAR-4 ovarian),growth (SK-OV-3 ovarian),growth (IGROV1 ovarian),growth (OVCAR-3 ovarian),growth (HS 578T breast),growth (NCI/ADR-RES ovarian)
COc1ccccc1/C=N\N/C(N)=N\N=C\c1ccccc1OC,-23.1% (active),1.89% (active),27.2%,32.3%,42.4%,26.3%,12%,-13.2% (active),-14.7% (active),22.6%
CCOS(=O)(=O)c1c(C(C)C)cc(C(C)C)cc1C(C)C,85.1%,119%,103%,90.6%,120%,108%,93.5%,103%,–,103%
COC(=O)c1c[nH]c2cc(OC(C)C)c(OC(C)C)cc2c1=O,97%,96.9%,58.8%,106%,109%,55.2%,139%,113%,–,101%
CCn1c(SCCc2ccccc2)nnc1-c1nn(-c2ccc(Cl)cc2Cl)c(-c2ccc(Cl)cc2)c1C,37.6%,54.1%,84.5%,81.7%,75.6%,79.1%,94.1%,69.1%,98%,72.6%
CCCc1cn(CC(=O)Nc2nc3ccccc3s2)nn1,110%,112%,100%,98.6%,109%,110%,97.3%,107%,101%,107%
COc1ccc(N=Nc2cc(OC)c(OC)c(OC)c2)cc1,58.2%,72.8%,87.2%,77.8%,100%,77.6%,62.7%,87.7%,79.3%,91.2%
CC(C)N(CCOc1ccc(-c2nc3sccn3c2-c2ccnc(S(C)(=O)=O)n2)cc1)C(C)C,74.4%,71.2%,90.6%,104%,72%,90.3%,96.2%,72.8%,76.6%,89.2%
CC(C)c1cc(N=O)cc(C(C)C)c1O,106%,93.5%,103%,97.2%,104%,109%,121%,110%,107%,99.8%
COc1ccc2c(c1)OC(N)=C(C#N)C2c1cc(OC)c(OC)c(OC)c1 (stereo not drawn),4.02% (active),11.6%,14.6%,39.3%,39.8%,50%,7.64% (active),-39.8% (active),25.3%,-24.3% (active)
C=CCn1c(SCC(=O)Nc2ccc(C(=O)/C=C/c3ccc(OC)cc3)cc2)nnc1-c1ccc(OC)c(OC)c1,58.7%,34.3%,79.8%,110%,73.8%,98%,94.4%,89.6%,–,86.4%
CCN1CC(CCN2CCOCC2)C(C(c2ccccc2)c2ccccc2)C1=O (stereo not drawn),94%,113%,99.9%,110%,113%,115%,127%,112%,–,98.8%
COc1cc(/C=C2\CCCC3=C2N=C2SC(C)=CN2C3c2cc(OC)c(OC)c(OC)c2)cc(OC)c1OC (stereo not drawn),0.0832% (active),-17% (active),-9.4% (active),-15% (active),39.6%,19.3%,2.86% (active),-2.36% (active),49.9%,1.74% (active)
CCCCCCCCCCOC(c1ccccc1)c1ccccc1,93.7%,96%,103%,88.7%,99.8%,96.6%,73.7%,–,99.7%,86.1%
CC(=O)OC1C=CC(OC(C)=O)O1 (stereo not drawn),101%,92.4%,94.2%,101%,97.5%,91.8%,89.8%,102%,–,99.2%
COc1ccc2c(c1)C(=O)/C(=C/c1ccc([N+](=O)[O-])o1)O2,2.34% (active),-3.06% (active),-71.6% (active),-52.2% (active),-87% (active),48.7%,-66.3% (active),–,17.8%,13.4%
CS(=O)(=O)c1nccc(-c2c(-c3cccc(OCCc4ccccc4)c3)nc3sccn23)n1,85.8%,96.9%,98%,103%,100%,96.5%,88.7%,104%,–,99.9%
Cc1ccc(NCCN(C)CC(C)O)c2c(=O)c3ccc(Cl)cc3sc12 (stereo not drawn),-28.9% (active),-8.72% (active),58.1%,77.9%,67.9%,91.6%,39.8%,73.3%,–,57.8%
O=C(CCC(C(=O)c1ccccc1)c1ccccc1)c1ccccc1 (stereo not drawn),25.5%,64.9%,95.3%,88%,91.2%,74.3%,79.3%,72.3%,–,38.3%
COc1ccc(/C=C/c2nnc(/C=C/c3ccc(OC)c(OC)c3)o2)cc1OC,11.6%,34%,42.1%,41.3%,57.6%,34.1%,22.5%,–,43.6%,13.6%
Cc1ccc(C(=O)C2C(=O)C3CCC2C3)cc1 (stereo not drawn),129%,99.3%,100%,99%,102%,107%,113%,107%,–,99.3%
CC(=O)C1N=NCC1c1ccccc1 (stereo not drawn),111%,110%,111%,98.9%,106%,103%,–,110%,90%,104%
O=C(NCCCNS(=O)(=O)c1ccc(Cl)cc1)Nc1ccc(-n2cc(-c3ccncc3)c(-c3ccc(Cl)c(O)c3)n2)cc1,17%,18.7%,36%,70.8%,44.2%,68.8%,62%,50%,–,76.8%
O=C(N/N=C/c1ccc(Cl)cc1)c1ccc(Cc2n[nH]c(=O)c3cccnc23)cc1,135%,117%,100%,99.7%,106%,103%,102%,–,108%,101%
COc1cc(C(=O)n2nc(-c3cc(OC)c(OC)c(OC)c3)nc2N)cc(OC)c1OC,73.5%,92.4%,102%,97%,94.5%,87.5%,105%,–,103%,99.2%
O=C(CCCCCCC(=O)Nc1ccccc1)NO,9.82% (active),12.8%,9.38% (active),1.38% (active),38.3%,1.71% (active),23.7%,–,22.2%,-18.2% (active)
C[C@@H](O)[C@H]1C(=O)N2C(C(=O)O)=C(SC3CN[C@H](C(=O)N(C)C)C3)[C@H](C)[C@H]12 (stereo partly drawn),123%,96.5%,107%,100%,114%,115%,101%,–,–,101%
CCCCC(CC)CN=C(N)NC(N)=NCCCCCCN=C(N)NC(N)=NCC(CC)CCCC (stereo not drawn),-67.4% (active),-46.7% (active),-71.6% (active),-87.1% (active),-57.2% (active),-38% (active),-66.8% (active),–,-52.6% (active),46.7%
Cc1ccc(NC(=O)N2CCCCC2)cc1[N+](=O)[O-],39.3%,41.7%,72.2%,101%,111%,112%,87.3%,–,54.8%,95.4%
CC(C)(O)CCl,111%,113%,102%,108%,129%,119%,–,114%,96%,108%
